Shown are actives, neighbours in structure and some others; about 2.6% of the full set was active somewhere.
eIF4E-4G inh – inhibitors of eIF4E and eIF4G interaction in translation initiation | P63073+Q04637 | TR-FRET eIF4E-eIF4GI(517-606) binding, 2 h | hit rate 0.37% among 220,000 | AID 782 | inhibition, % at 21.7 µM;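 active means inhibition above about 30%, limit read from the data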;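 further: 0% = full FRET control wells and 100% = background wells lacking eIF4GI fragment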
Target sequence (P63073 whole entry, looked up, the tested form may be a part): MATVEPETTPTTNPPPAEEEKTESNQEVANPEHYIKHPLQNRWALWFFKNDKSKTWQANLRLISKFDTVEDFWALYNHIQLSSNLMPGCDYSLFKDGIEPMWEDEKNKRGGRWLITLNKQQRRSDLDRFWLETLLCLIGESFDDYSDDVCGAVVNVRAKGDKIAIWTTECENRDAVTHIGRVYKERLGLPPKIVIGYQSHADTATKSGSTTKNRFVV
Target sequence (Q04637 whole entry, looked up, the tested form may be a part): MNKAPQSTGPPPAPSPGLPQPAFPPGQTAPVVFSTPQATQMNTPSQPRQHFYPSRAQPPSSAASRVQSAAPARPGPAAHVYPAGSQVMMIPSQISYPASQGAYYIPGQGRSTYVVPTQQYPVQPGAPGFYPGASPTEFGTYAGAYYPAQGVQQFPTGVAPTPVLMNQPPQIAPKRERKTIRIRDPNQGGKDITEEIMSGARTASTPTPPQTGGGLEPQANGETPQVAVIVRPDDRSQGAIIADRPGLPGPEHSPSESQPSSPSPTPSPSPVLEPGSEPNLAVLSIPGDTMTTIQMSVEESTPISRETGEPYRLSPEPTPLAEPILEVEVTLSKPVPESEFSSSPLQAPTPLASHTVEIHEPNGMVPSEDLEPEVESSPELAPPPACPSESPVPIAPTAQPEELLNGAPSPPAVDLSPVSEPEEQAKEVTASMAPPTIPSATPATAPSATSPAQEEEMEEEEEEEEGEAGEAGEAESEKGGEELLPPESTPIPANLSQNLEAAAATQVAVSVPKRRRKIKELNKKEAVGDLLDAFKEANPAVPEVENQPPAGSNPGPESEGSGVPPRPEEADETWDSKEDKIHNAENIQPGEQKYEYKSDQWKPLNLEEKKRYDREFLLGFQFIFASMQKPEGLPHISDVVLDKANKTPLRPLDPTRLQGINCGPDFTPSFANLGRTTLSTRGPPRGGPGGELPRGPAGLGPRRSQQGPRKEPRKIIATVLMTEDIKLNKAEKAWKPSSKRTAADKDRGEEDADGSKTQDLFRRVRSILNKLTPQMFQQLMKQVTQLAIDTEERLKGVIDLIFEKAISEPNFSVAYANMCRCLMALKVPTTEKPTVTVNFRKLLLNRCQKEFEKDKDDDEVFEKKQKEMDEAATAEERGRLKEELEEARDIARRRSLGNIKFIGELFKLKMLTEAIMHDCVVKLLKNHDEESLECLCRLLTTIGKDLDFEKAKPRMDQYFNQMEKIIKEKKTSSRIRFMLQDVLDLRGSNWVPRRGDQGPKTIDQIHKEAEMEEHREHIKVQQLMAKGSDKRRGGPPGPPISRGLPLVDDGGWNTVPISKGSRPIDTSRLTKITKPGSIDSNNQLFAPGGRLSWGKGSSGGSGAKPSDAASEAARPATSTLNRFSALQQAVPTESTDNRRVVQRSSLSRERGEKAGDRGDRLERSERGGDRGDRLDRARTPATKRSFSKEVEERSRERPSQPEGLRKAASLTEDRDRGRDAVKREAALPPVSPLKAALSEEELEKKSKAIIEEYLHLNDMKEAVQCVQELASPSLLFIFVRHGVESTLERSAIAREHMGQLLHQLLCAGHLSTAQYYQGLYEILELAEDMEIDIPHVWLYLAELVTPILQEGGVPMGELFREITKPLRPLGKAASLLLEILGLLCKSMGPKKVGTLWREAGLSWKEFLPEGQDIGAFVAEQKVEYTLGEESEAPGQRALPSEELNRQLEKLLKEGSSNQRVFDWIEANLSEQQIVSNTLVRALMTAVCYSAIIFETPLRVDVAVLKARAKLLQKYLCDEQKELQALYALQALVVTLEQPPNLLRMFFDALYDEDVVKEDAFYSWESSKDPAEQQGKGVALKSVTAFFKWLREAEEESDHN
Bim-Mcl-1 – inhibitors of Bim-Mcl-1 interaction, human. Bead-based flow cytometry, Bim peptide-Mcl-1 binding. inhibition, % at 10 µM. hit rate 0.1% among 190,000. Q07820. AID 1009; in the data active means inhibition above about 40%;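 further: 0% = no compound tracer wells and 100% = peptide blocker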
Mcl1 Noxa PPI – Mcl-1/Noxa interaction inhibition; inhibition, % at 21.7 µM; TR-FRET Mcl-1/Noxa peptide binding, 2 h; Q07820; AID 1022; hit rate 1.5% among 220,000;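 active means compounds that cut the protein-peptide binding signal by more than 50% relative to plate controls in a single-dose test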;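 further: His-tagged Mcl-1 with rhodamine Noxa BH3 peptide and terbium anti-His antibody; 0% = Mcl-1 plus Noxa peptide wells and 100% = peptide-only wells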
Mcl1 Bid PPI – disrupts binding of human Mcl-1 to Bid peptide; Q07820; TR-FRET Mcl-1/Bid-Dy647 peptide binding, 1536-well; inhibition, % at 21.7 µM; hit rate 0.97% among 220,000; AID 1021;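 active means compounds that cut the binding signal by more than half at the single screening dose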;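 further: His-tagged Mcl-1 with europium anti-His antibody binding Bid BH3 peptide; 0% = Mcl-1 plus peptide wells and 100% = peptide-only wells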
14-3-3 Bad PPI – disrupts binding of bovine 14-3-3 zeta to phospho-Bad peptide | TR-FRET 14-3-3zeta/Dy647-pBad peptide displacement, 1 h | inhibition, % at 21.7 µM | hit rate 0.71% among 220,000 | AID 781;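 active means inhibition above about 70%, limit read from the data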;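 further: 0% = full 14-3-3 plus peptide FRET controls and 100% = background without 14-3-3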
MCL1 BIM primary – disrupts human MCL1 binding to BIM-BH3 peptide | hit rate 0.68% among 320,000 | inhibition, % at 10.9 µM | AID 2057 | GST-MCL1 / FITC-Bim-BH3 fluorescence polarization | Q07820;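 active means inhibition above the mean inhibition of all tested compounds plus 3 SD, set per campaign, cut at about 40% in these data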;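 further: 0% = DMSO wells and 100% = unlabeled Bim-BH3 peptide control; higher means more loss of mP so more displacement of Bim peptide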
The depositor's hits bear a star; x = no result shown; [ ] = dose if it differs, or a comment.

SMILES | eIF4E-4G inh | Bim-Mcl-1 | Mcl1 Noxa PPI | Mcl1 Bid PPI | 14-3-3 Bad PPI | MCL1 BIM primary
O=C(c1ccco1)N1CCN(C(c2cccs2)c2nnnn2C2CCCC2)CC1 (configuration not stated) | -8 | 7 | 3 | -19 | 1 | 25
CCn1c(SCC(=O)NNC(=O)c2ccc(OC)cc2)nnc1-c1cccnc1 | 3 | 0 | -4 | -29 | -7 | -1
CC1=CC2=NC(=O)CC(C)(C(=O)N(CC(=O)NC(C)(C)C)C3CCCC3)N2C=C1 (configuration not stated) | -8 | -10 | -6 | -15 | 17 | -16
CCOC(=O)NC(=O)/C(C#N)=C/c1ccc(N(C)C)cc1 | 2 | x | -2 | 82* | -9 | -89
COc1cccc(CC(=O)N2CCC(n3nccc3NC(=O)C3CCOC3)CC2)c1 (configuration not stated) | x | x | x | x | x | 8
Cc1ccc(NC(=O)CN2C(=O)S/C(=C\c3ccc(-c4cccc(C(=O)O)c4C)o3)C2=O)cc1 | 16 | -4 | 12 | -17 | -11 | 19
N#C/C(=C\c1cc(Cl)c(OCc2ccc(Cl)cc2)c(Cl)c1)C(N)=O | 3 | x | 21 | -22 | 4 | 4
CCn1nc(C(=O)Nc2ccc(S(=O)(=O)Nc3nccs3)cc2)c2ccccc2c1=O | -1 | 5 | 64* | -29 | 1 | -23
COCCn1nnnc1C(c1ccc(OC)cc1)N1CCN(c2ccccc2F)CC1 (configuration not stated) | 3 | -3 | 39 | 50 | 44 | 3
OCCNCCOCCOc1ccccc1-c1ccccc1 | 5 | -4 | 29 | -12 | 7 | -5
Cc1ccccc1N(C)S(=O)(=O)c1ccc2[nH]cc(C(=O)NCC3CCCO3)c(=O)c2c1 (configuration not stated) | 14 | -1 | 42 | 66* | 21 | -6
CS(=O)(=O)N1CCN(c2ccccc2NC(=O)c2ccc(-c3ccc(Cl)cc3Cl)o2)CC1 | 2 | 0 | 7 | -23 | -11 | -2
CC(C)c1ccccc1NC(=O)COC(=O)c1cccnc1 | x | x | x | x | x | -8
CCOC(=S)N/C(=N\S(=O)(=O)c1ccc(C)cc1)c1ccccc1 | -3 | -5 | 10 | -1 | 5 | 14
O=c1cnn([C@@H]2O[C@H](CO)[C@@H](O)[C@H]2O)c(=O)[nH]1 | 94* | -1 | 26 | 9 | -5 | 6
COc1ccccc1/C=C/C(=O)OCC(=O)Nc1c(C)nn(-c2ccccc2)c1C | x | x | x | x | x | -3
CCSc1ccc(-c2nn(-c3ccccc3)cc2/C=C(/C#N)C(=O)NC)cc1 | 2 | -7 | 7 | -11 | 3 | -3
O=C(O)CC(C(=O)O)N1C(=O)/C(=C/c2ccc(-c3nc4ccccc4s3)o2)SC1=S (configuration not stated) | 5 | 3 | 5 | -19 | 13 | -16
CCOc1ccc2nc(SCC(=O)NCc3ccc(S(N)(=O)=O)cc3)[nH]c2c1 | x | x | x | x | x | 0
CC(=O)N1c2c(cc(Br)cc2S(=O)(=O)N2CCN(c3ccccn3)CC2)CC1C (configuration not stated) | 3 | 0 | 2 | -15 | 88* | 6
Cc1ccc(Nc2c([N+](=O)[O-])ccc3nonc23)cc1C | x | x | x | x | x | 1
COc1ccccc1NC(=O)N1CCCC1C(=O)NCc1ccccc1Cl (configuration not stated) | x | x | x | x | x | -2
Nc1nc(-c2ccco2)cs1 | 7 | -2 | 20 | -47 | -5 | 10
CC(/C=C1\SC(=S)N(CCCC(=O)Nc2ccc(C(=O)O)c(O)c2)C1=O)=C\c1ccccc1 | 9 | -4 | 111* | 94* | 50 | 8
CCOC(=O)Cc1csc(NC(=O)/C=C/c2ccc(Cl)cc2)n1 | -4 | x | -13 | -37 | -3 | 0
SMILES | eIF4E-4G inh | Bim-Mcl-1 | Mcl1 Noxa PPI | Mcl1 Bid PPI | 14-3-3 Bad PPI | MCL1 BIM primary
O=C1C2C3C=CC(C2C(=O)N1c1cccc(O)c1)C1C2C(=O)N(c4cccc(O)c4)C(=O)C2C31 (configuration not stated) | 1 | -5 | 94* | -23 | -10 | 4
Cc1cc(CCC(=O)O)c(C)cc1CCC(=O)O | -3 | 0 | 5 | -41 | 83* | 2
CCOc1ccccc1-n1nnnc1SCC(=O)NC(=O)NCc1ccco1 | 1 | 2 | 53* | -83 | -17 | 4
O=C(CN(Cc1ccc(F)cc1)C(=O)CCC(=O)Nc1ccccn1)NCCc1ccccc1 | x | x | x | x | x | 3
C=CCc1cc(C)ccc1OCC(O)CN1CCN(c2ccccc2)CC1 (configuration not stated) | 1 | 2 | 14 | -16 | 70* | 4
O=C(O)COc1ccccc1C(Nc1cccnc1)c1cc(Cl)c2cccnc2c1O (configuration not stated) | 27 | -2 | 97* | 78* | 64 | x
CCCCC1=CC2=CC(=O)C(C)(OC(=O)CC)C(=O)C2=CN1Cc1ccccc1 (configuration not stated) | 0 | x | -3 | -76 | -5 | 3
NC(N)=NS(=O)(=O)c1ccc(NC(=S)NC(=O)/C=C/c2ccco2)cc1 | 2 | -1 | -62 | 0 | 28 | 18
CSCC[C@H](NC(=O)OC(C)(C)C)c1nnc(SCC(=O)N(C)C)o1 | 0 | 2 | 67* | -49 | -17 | -6
CC(C(=O)O)n1nc2ccccc2n1 (configuration not stated) | 6 | -2 | 26 | 71* | 71* | 1
O=c1c(C(c2ccccc2)c2c(O)sc3ccccc3c2=O)c(O)sc2ccccc12 | 19 | -5 | 53* | 71* | 19 | 8
CCOC(=O)C1=C(C)N(C)C(=O)NC1c1cccc([N+](=O)[O-])c1 (configuration not stated) | x | x | x | x | x | -3
NC(=O)CSc1nc2scc(-c3ccco3)c2c(=O)n1-c1ccccc1 | 9 | 0 | 55* | 6 | 6 | 20
CCN1CCN(CCNC(=O)c2ccc(/C=C3/Sc4ccccc4N(Cc4cccc(Cl)c4)C3=O)cc2)CC1 | 36* | -2 | 15 | -21 | 58 | 2
N#Cc1ccc(-c2csc(NC3=NCCCCC3)n2)cc1 | 53*[fluorescence artefact?] | 0 | 6 | -3 | 12 | x
Cc1nc2sc(C(c3cccs3)N3CCOCC3)c(O)n2n1 (configuration not stated) | 9 | -1 | 30 | 76* | 2 | 1
O=C(COc1ccccc1[N+](=O)[O-])N1CCN(c2ccccn2)CC1 | x | x | x | x | x | 0
Cc1cccc(Nc2cc(C)c3c(O)cccc3n2)c1C | 0 | 0 | 53* | -5 | -9 | 1
O=C1CCCC2=C1C(c1cn(-c3ccccc3)nc1-c1cccs1)c1c([nH]c(=O)[nH]c1=O)N2 (configuration not stated) | -6 | 0 | 62* | 50 | -4 | 11
CS(=O)(=O)c1ccc(Cl)c(NC(=O)CSc2n[nH]c(-c3cccs3)n2)c1 | x | x | x | x | x | 1
Cc1ccc(NC2=C(NC(=O)c3ccccc3)C(=O)c3ccccc3C2=O)cc1Cl | 9 | 2 | 86* | 3 | 6 | 36
Cc1c(/C=N/n2cnnc2)c2ccccc2n1C | -1 | 1 | 7 | -7 | 71*[fluorescence artefact?] | -1
